A selection: hits, their analogues and other compounds. The true share with any hit is near 3.9%.
MazEF act – activators of E. coli MazEF toxin-antitoxin RNase, primary screen, biochemical, fluorescence, uHTS | Endoribonuclease toxin MazF (Escherichia coli (strain K12)), P0AE70 | FAM/BHQ RNA-DNA oligo cleavage fluorescence, 5 h | activation, % at 20 µM | 0.32% of 350,000 active | AID 504720, 2011; in the data active = activation above about 50%
BoNT-F LC inh – BoNT/F light chain protease inhibitors, primary screen, biochemical, flow cytometry, MLPCN library; inhibition, % at 10 µM; Botulinum neurotoxin type F light chain protease (Clostridium botulinum); 0.22% of 360,000 active; Multiplex microsphere protease cleavage assay; in the data active = inhibition above about 35%, passing the limit was not always enough; inconclusive = no clear call, values can overlap the other calls
BoNT-A LC inh2 – BoNT/A light chain protease inhibitors, primary screen, biochemical, flow cytometry, MLPCN library; Botulinum neurotoxin type A light chain protease (Clostridium botulinum A str. ATCC 3502); multiplex microsphere protease substrate cleavage; inhibition, % at 10 µM; 0.17% of 360,000 active; AID 588499, 2011
BH1578 lux ind – inducers of Vibrio cholerae quorum light production without autoinducers, primary screen, BH1578 luxS cqsA deficient, single point. V. cholerae BH1578 lux reporter, luminescence, 6 h. activation, % at 18.7 µM. 0.16% of 350,000 active. AID 588436, 2011; in the data active = activation mostly above about 9.7%, no sharp cut-off; inconclusive = no clear call, values can overlap the other calls; inactive = mostly below about 3.7%
Anthrax LF inh2 – Bacillus anthracis LF protease inhibitors, primary screen, biochemical, multiplex microsphere, MLPCN library | inhibition, % at 10 µM | 0.12% of 360,000 active | AID 588501, 2011 | Lethal factor (Bacillus anthracis), P15917 | multiplex microsphere protease cleavage assay
Bead autofluor – compound fluorescence in toxin protease inhibitor counterscreen. compound autofluorescence counterscreen, microsphere flow cytometry; hits give high values. fluorescence intensity (test concentration not listed). 3.1% of 360,000 active. AID 624483; in the data active = fluorescence intensity above about 16000; inconclusive = no clear call, values can overlap the other calls
Each line names hits and unclear results; the compound was inactive in the other large screens. Rule as the data show it, unless noted: active = inhibition above about 30%; inconclusive = no clear call, values can overlap the other calls; inactive = below that.

COc1ccccc1/C=C/C(=O)c1c2c(c(C)[nH]c1=O)CCCC2	BoNT-A LC inh2 inconclusive, Bead autofluor 21882
CCCCSc1nnc(-c2ccccc2)c2ccccc12	none
Cc1ccc(S(=O)(=O)NN)c(C)c1N1CCCC1=O	MazEF act 165
COC(=O)c1ccccc1NC(=O)N1CCN(C/C=C/c2ccccc2)CC1	Bead autofluor 20603
Cc1cc(C)n(-c2nc3ccccc3nc2N2CCC(C)CC2)n1	BoNT-A LC inh2 inconclusive, Bead autofluor 22810
CCCCCC(=O)Nc1c(-c2ccc(OC)cc2)c(=O)c2ccccc2n1C	Bead autofluor 21066
Cc1ccc(-n2c(Cc3cccn3C)nnc2SCC(=O)Nc2ccc3c(c2)OCO3)cc1	Bead autofluor 24086
CCN(CC)S(=O)(=O)c1cccc(C(=O)NC(Cc2c[nH]c3ccccc23)c2nnc3n2CCC3)c1 (stereo not given)	none
CC(=O)NCc1ccc(S(=O)(=O)N2CCN(S(=O)(=O)c3ccc4ccccc4c3)CC2)cc1	none
C=C1CCN([C@H](C(=O)OCc2cccc(C)c2)C(C)C)S(=O)(=O)c2ccccc21	none
O=[N+]([O-])c1nn(-c2ccccc2)[n+]([O-])c1N1CCN(c2ccccc2)CC1	none
COc1ccc(CCN2C(=O)COc3ccccc3C2C(=O)Nc2ccc3c(c2)OCCO3)cc1OC (stereo not given)	none (no result: MazEF act, BH1578 lux ind)
COC(=O)CN1C(=O)S/C(=C/c2ccc(N3CCCCC3)o2)C1=O	MazEF act 386
COc1ccc(-c2nnn(CC(=O)N(C3CCCCC3)C(C)C(=O)NC3CCCC3)n2)cc1OC (stereo not given)	Bead autofluor 23408
O=C(c1ccco1)N(Cc1ccco1)Cc1cc2ccccc2[nH]c1=O	none
COc1cc(S(=O)(=O)N2CCCN(C)CC2)ccc1NC(C)=O	none
CCN1C(=O)C(Cc2nc3ccccc3c(=O)n2-c2ccccc2)c2ccccc21 (stereo not given)	BoNT-A LC inh2 inconclusive, Bead autofluor 19070
Cc1ccc(CSc2ncnc3c2cnn3Cc2ccccc2)cc1	none (no result: BH1578 lux ind)
COc1ccc(C2c3ccc(O)cc3Oc3ncn(CCN4CCOCC4)c(=N)c32)cc1 (stereo not given)	none
Cc1cccc(-c2cnc(C(O)c3ccc(F)c(C)c3)[nH]2)c1 (stereo not given)	none (no result: MazEF act)
Cc1cc(C)cc(OCC(=O)Nc2cccc(C(=O)O)c2)c1	BoNT-A LC inh2 inconclusive, Bead autofluor 17933
CCNC(=S)Nc1ccc(N2CCCCC2)cc1	none (no result: BH1578 lux ind)
CN(CC(=O)Nc1cccc(F)c1)C(=O)CCCc1cccs1	none
COc1ccc(C2/C(=C(/O)c3ccccc3)C(=O)C(=O)N2c2ccccn2)cc1 (stereo not given)	BoNT-F LC inh inconclusive
COC(=O)CC1COc2ccccc2N1C(=O)c1ccc(OC)cc1 (stereo not given)	BoNT-A LC inh2 inconclusive, Bead autofluor 21654
Cc1ccc(OCC(=O)N(C)CCc2ccccn2)cc1	BoNT-A LC inh2 inconclusive, Bead autofluor 24016
CC1=C(C)C(O)N(Cc2ccccc2)C1=O (stereo not given)	none
CC(C)(C)c1ccc(C(=O)CSc2nc3ccccc3c(=O)[nH]2)cc1	MazEF act 51.4
COCc1nnc(NS(=O)(=O)c2c(C)cc(C)cc2C)s1	Bead autofluor 23383
Cc1ccc(S(=O)(=O)NCC(=O)Nc2ccc(C(F)(F)F)cc2)cc1	Bead autofluor 23413
COC(=O)c1sc2ncccc2c1OCc1ccccc1Cl	Bead autofluor 18888
CC(C)NC(=O)C1CCN(C(=O)C(C(=O)c2ccccc2)n2cc(Cl)ccc2=O)CC1 (stereo not given)	Bead autofluor 23513
CCOC1(C(F)(F)F)NC(=O)N(Cc2ccc(OC)cc2)C1=O (stereo not given)	Bead autofluor 19545
Cc1ccc(CNC(=O)CSc2c3c(nc4cc(Cl)ccc24)CCCC3)o1	BH1578 lux ind 26
Cc1cccc(/N=C/c2c(C)[nH]n(-c3ccccc3)c2=O)n1	Bead autofluor inconclusive
Cc1ccc(S(=O)(=O)N(OCc2ccccc2)C(C)C(=O)O)cc1 (stereo not given)	none
Cc1ccc(-c2nnn(CC(=O)N(c3ccc(F)cc3)C(C(=O)NC(C)(C)C)c3ccco3)n2)o1 (stereo not given)	BoNT-F LC inh inconclusive
Cc1ccc(-c2nc(CS(=O)CC(=O)NCCN3CCCCCC3)c(C)o2)cc1 (stereo not given)	none
CCc1nc2ccc(C(=O)NCc3cccs3)cn2c1N(CC)Cc1cccc(Br)c1	none (no result: MazEF act)
Cc1ccc(S(=O)c2snnc2C)cc1 (stereo not given)	none
COc1ccc(C(=O)CC(Nc2ccc([N+](=O)[O-])cc2)c2ccc(OC)cc2)cc1 (stereo not given)	Bead autofluor 24070
CCN(CC)C(=O)c1cc2cc(Br)ccc2oc1=O	BoNT-A LC inh2 inconclusive, Bead autofluor 22173
Cc1ccc2c(Cl)c(C(=O)N/N=C/c3cccn3C)sc2c1	MazEF act 71
Cn1ccnc1SCC(=O)c1c(N)n(C)c(=O)n(C)c1=O	none
Cc1ccc(OCc2nc(-c3ccccn3)no2)cc1	none
O=C(c1ccccc1)c1cn(CC(=O)N2CCCC2)c2ccccc12	none
CSc1ccc(/C=N/NC(=O)CN2CCN(Cc3ccc(Cl)cc3)CC2)cc1	MazEF act 95.3
NC(=O)c1cnn2c(C(F)(F)F)cc(-c3ccc(F)cc3)nc12	Bead autofluor 22634
COc1ccc(C(=O)NCc2ccc(N3CCN(C)CC3)cc2)cc1	none
Cn1c(=O)c(NC2CCCCC2)c2c3c(cccc31)C(=O)c1ccccc1-2	BoNT-A LC inh2 44
C=CCn1c(Cc2csc(N)n2)nnc1SCC(=O)Nc1ccc(C(=O)OCC)cc1	none
CCOC(=O)C1=C(C)Nc2ncnn2C1c1cccs1 (stereo not given)	none
O=C1C=CC(=NN=C(c2ccccc2)c2ccccc2)C=C1	none (no result: MazEF act, BH1578 lux ind)
Nc1nc(SCc2ccc(Br)cc2)c2ncn(C3OC(CO)C(O)C3O)c2n1 (stereo not given)	none
COc1ccccc1C(=O)NNC(=S)NC(=O)c1ccco1	none
COc1cccc(NC(=O)Cc2nnc(SCC(=O)NC3CCCCC3)n2C)c1	none
COc1ccccc1CCNC(=O)CCNS(=O)(=O)c1ccc(NC(C)=O)cc1	none
c1ccc(CCNc2c3c(nc4ncnn24)CCC3)cc1	Bead autofluor 22631
COc1ccccc1N1CCN(c2nc3c(C)cccn3c(=O)c2C=O)CC1	BoNT-A LC inh2 inconclusive, Bead autofluor 20185
Cc1cc(C)n2nc(SCC(=O)N3CCCC3)nc2n1	none
CC1CC(=O)NN=C1c1ccc(N(C)C)c([N+](=O)[O-])c1 (stereo not given)	Bead autofluor 18577
CC1C/C(=N\NC(=S)NCc2ccccc2)CC(C)(C)C1 (stereo not given)	BoNT-A LC inh2 inconclusive, Bead autofluor 22911
CCOCCCNC(=S)N1CCN(c2nc(-c3ccc(F)cc3)cs2)CC1	BoNT-F LC inh inconclusive
Cc1nn(C(C)C(=O)NCCCN2CCCCCC2)c(=O)c2cc3sccc3n12 (stereo not given)	none
